Screening results deposited in PubChem BioAssay by Sanford-Burnham Center for Chemical Genomics.
Rows were chosen to be rich in hits. Some 1.5% of all compounds tested hit in one or more screens of this group.
NPR2 activator: GC-B (human) receptor activation; P20594; activation, % at 10 µM; 0.11% of 370,000 active; AID 1920062; HEK293-GC-B cells, CNP EC30, cGMP TR-FRET; 0% at EC30 CNP, 100% saturating CNP;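 active = activation at 10 µM reaching about 35% in either raw or pattern-adjusted values, limit read from the data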
NPR1 activator: GC-A (human) enzyme activation | P16066 | HEK293 GC-A cells, cGMP TR-FRET, EC30 ANP; 0% at EC30 ANP, 100% saturating ANP | activation, % at 10 µM | 0.14% of 370,000 active | AID 1671463; in the data active = activation above about 40%
Neddylation inh: inhibitors of human cullin neddylation; TR-FRET cullin neddylation, biochemical; P61081+Q13564; 0.58% of 360,000 active; inhibition, % at 25 µM; in the data active = inhibition above about 36%
NadD block: blocks S. aureus nicotinate mononucleotide adenylyltransferase | purified NadD enzyme, colorimetric absorbance read-out | inhibition, % at 20 µM | 0.78% of 360,000 active; in the data active = inhibition above about 26%
The depositor's hits bear a star; x = not tested or not shown.

SMILES | NPR2 activator | NPR1 activator | Neddylation inh | NadD block
CCN(C[C@H]1[C@@H](c2ccc(C3=CCCC3)cc2)[C@H](CO)N1Cc1ccccn1)S(=O)(=O)c1ccccc1[N+](=O)[O-] | -3.0 | -1.3 | x | x
CN(C)C(CNC(=O)c1ccc2[nH]c(=O)c(=O)[nH]c2c1)c1ccco1 (configuration not stated) | 4.0 | 2.8 | 52.1* | -4.7
COc1ccc(C(CNC(=O)c2oc3ccc(OC)cc3c2C)N2CCCC2)cc1 (configuration not stated) | -14.1 | -19.1 | 50.3* | -7.4
CCOC(=O)C1(C(=O)OCC)N=C(c2ccccc2)C=C1c1ccccc1 | -6.1 | -1.9 | x | x
O=C(O)COc1ccc(NC(=O)c2ccc3c(c2)C(=O)N(C2CCCCC2)C3=O)cc1 | -0.6 | 2.3 | -31.2 | 3.7
CNC(C#Cc1ccccc1)c1ccccc1C(F)(F)F (configuration not stated) | -7.6 | -1.1 | x | x
COc1cccc(-c2ccc3c(N)c(C(=O)NC4CC4)sc3n2)c1 | -8.5 | 10.6 | 37.5* | 7.5
COc1ccc(C(=O)Nc2ccc3oc(-c4cccnc4)nc3c2)cc1OC | 4.9 | 5.2 | 41.1* | 2.7
COC(=O)C1=C(C)N(Cc2ccccc2C(F)(F)F)C(=NCc2ccc(C(F)(F)F)cc2)NC1c1ccccc1 (configuration not stated) | -5.0 | -11.8 | x | x
Cc1ccccc1CN1CCCCC(NC(=O)C2CCCC2)C1=O (configuration not stated) | -2.0 | -0.7 | x | x
Cc1cccc(-c2cc3nc4c(c(N5CCCC(O)C5)n3n2)CCC4)c1 (configuration not stated) | -1.8 | 3.2 | 50.5* | 9.8
COc1ccccc1-c1cc(C(F)(F)F)nc(S(=O)(=O)CCCC(=O)NC(C)C)n1 | 15.6 | 73.3* | 13.7 | -0.6
Cc1csc(NC(=O)CSCC(=O)O)c1-c1nc2ccccc2s1 | 0.6 | 4.3 | 44.4* | -0.9
O=S(=O)(c1ccc(CN2CCOCCOCCN(Cc3ccc(S(=O)(=O)C(F)(F)F)cc3)CCOCC2)cc1)C(F)(F)F | -4.0 | -1.3 | x | x
CN(C)C(=O)COC(=O)/C=C/c1cn(-c2ccccc2)nc1-c1cccs1 | -1.5 | -5.5 | 41.2* | -9.5
O=c1ccc2ccc(OCc3nnc(-c4ccccc4Br)o3)cc2o1 | -3.5 | 7.6 | 9.4 | -4.0
COCc1cc(/C=N\NC(=O)Cc2ccc(OC)cc2)ccc1OC | 4.7 | 0.4 | -6.8 | 1.8
CCOC(=O)C1=C(N)n2c(s/c(=C\c3ccco3)c2=O)=C(C(=O)OCC)C1c1ccco1 (configuration not stated) | -5.1 | -8.2 | 10.8 | 21.1
CC(C)N1Cc2nnn(Cc3ccccc3)c2-c2cc(N3CCCC3)ccc2S1(=O)=O | -13.8 | -10.4 | x | x
COc1ccc(/C=C(\CC(=O)O)c2nc3ccccc3s2)cc1O | -2.8 | -1.9 | 10.3 | 0.4
O=C(CNc1ccc(F)cc1)N/N=C1\CCc2ccccc21 | -4.0 | 3.6 | 13.0 | 3.0
COc1ccc(CCNC(=O)c2cc(C3CC3)nc3c2cnn3C(C)C)cc1OC | 1.1 | -6.4 | 6.1 | -6.4
O=C(O)CSCC(=O)Nc1ccc(-c2nc3ccccc3s2)cc1 | 0.6 | 6.2 | x | -2.8
O=C1OCCC1Sc1nnc(-c2cccc(Br)c2)o1 (configuration not stated) | 37.3* | 60.2* | -11.3 | -5.0
NS(=O)(=O)c1ccc2c(c1)C1C=CCC1C(C1CC=CCC1)N2 (configuration not stated) | 0.1 | -3.6 | -4.5 | 38.6*
SMILES | NPR2 activator | NPR1 activator | Neddylation inh | NadD block
CCOC(=O)c1cnc2cc3c(cn2c1=O)CCCC3 | -3.9 | 2.8 | 39.7* | 0.5
CCN1CCCC1CNC(=O)c1cc2cc(F)ccc2[nH]1 (configuration not stated) | 3.2 | 1.6 | 45.2* | -6.8
CCN(CC)c1ccc(-c2nn3c(-c4n[nH]c5c4CCC5)nnc3s2)cc1 | 0.1 | 1.4 | 34.3 | 53.6*
COC(=O)[C@H]1C[C@@]2(Oc3ccc(Br)cc3)c3ccccc3N(C(=O)OC(C)(C)C)[C@H]2N1C(=O)OC(C)(C)C | -18.9 | -20.9 | x | x
COc1ccc(C(C)=NNC(=O)c2cccc(S(=O)(=O)N3CCCC3)c2)cc1 | 3.8 | 3.0 | -6.0 | -2.3
CCOc1ccc2oc(C(=O)NCC(c3ccco3)N(C)C)c(C)c2c1 (configuration not stated) | -1.6 | 0.0 | 47.3* | -3.4
COC1=C[C@H](C(=O)NCc2ccc(OC)cc2)C(C)C(c2ccccc2)CC1=O (some centres not stated) | -12.1 | 3.4 | x | x
COc1ccc(C(=O)NC(=S)Nc2ccc(S(=O)(=O)Nc3cc(OC)ncn3)cc2)cc1 | 1.8 | -0.3 | 11.3 | 4.0
Cc1ccc(C(=O)N/C(=C\c2ccc(-c3ccc(Br)cc3)o2)C(=O)NCCCN(C)C)cc1 | -6.0 | 1.1 | 49.5* | -1.9
O=C(Cc1cn(Cc2ccccc2)c2ccccc12)Nc1ccc(Nc2cccnc2)c(Br)c1 | -2.7 | 0.8 | x | x
COc1ccccc1-n1c(C)cc(/C=C2/C(=N)N3C(=NC2=O)SN=C3S(C)(=O)=O)c1C | -6.0 | -0.1 | 59.1* | 8.9
N#Cc1ccccc1CSc1nnc(-c2ccncc2)o1 | x | x | -0.5 | -4.6
CC(/C=C1\SC(=S)N(NC(=O)c2ccc(C)cc2)C1=O)=C\c1ccccc1 | x | x | -2.7 | 30.2*
NC(=O)C1CCN(C(=S)c2ccc(-c3ccc(Br)cc3)o2)CC1 | 47.3* | 44.8* | -17.1 | -6.7
CCOC(=O)N1C(=O)C[C@](Sc2ccc(OC)cc2)(C(=O)N2CCCC2)[C@H]1c1ccc(OC)cc1 | -0.4 | -4.3 | x | x
COCCNC(=O)C1=C(N)C(C(=O)Nc2ccc(C)c(S(=O)(=O)N3CCCCC3)c2)SC1=Nc1ccc(C)cc1C (configuration not stated) | x | x | -13.2 | 49.6*
CN(C)c1ccc(C=c2c3ccccc3n3c2c2ccccc2[n+]3C)cc1 | -46.9 | -55.2 | 39.2* | 54.1*
O=C(CSc1nnc(-c2ccccc2)n1-c1ccc(Cl)cc1)Nc1ccc(OCc2ccccc2)cc1 | 0.5 | 3.4 | x | x
O=C(c1cc(Br)ccc1Cl)N1CCN(c2ccc(N3CCOCC3)nn2)CC1 | -5.9 | -2.0 | 60.3* | -1.2
COc1ccc(/C(C)=N/NC(=O)c2cccc(S(=O)(=O)N3CCCC3)c2)c(O)c1 | -7.5 | -6.5 | 48.5* | 5.5
Cn1ccc2cc3c(cc21)CCN3C(=O)Nc1cccnc1 | -10.5 | -5.4 | 4.7 | 31.3*
CCOc1ccc(/C=N/NC(=O)c2cc(-c3ccco3)nc3ccccc23)cc1 | 6.2 | 2.8 | 28.6 | 15.8
CC1(C)Cc2c(C#N)c(NCC3CCCO3)nc(-c3ccco3)c2CO1 (configuration not stated) | 22.6 | 8.8 | 48.9* | 3.3
CC(=O)c1ccc(NC(=O)CN2C(=O)/C(=C/C(C)=C/c3ccccc3)SC2=S)cc1 | -2.8 | -1.1 | -0.3 | 30.7*
N#C/C(=C\c1c(N2CCN(Cc3ccccc3)CC2)nc2ccccn2c1=O)S(=O)(=O)c1ccccc1 | -4.0 | -4.3 | 2.5 | 23.0
